JMJD2E inh – qHTS Assay for Inhibitors of Human Jumonji Domain Containing 2E (JMJD2E); hit rate 1.6% among 230,000; Lysine-specific demethylase 4E (Homo sapiens), B2RXH2; JMJD2E catalytic domain, FDH-coupled NADH fluorescence (FDH is formaldehyde dehydrogenase); Potency, µM (top dose mostly 57.1 µM), for inactives: top-dose activity change, negative = inhibition, hits mostly inhibitors; active = well fitted inhibition curve with a large enough effect, not every such curve was filed as active; inconclusive = small, poorly fitted or top-dose-only effect, or another doubt; inactive = no such curve, though single readings can be large or run the other way;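 also: potency is read from the fitted curve at half-maximal effect; 0% = wells with enzyme and -100% = buffer wells without enzyme; nearly all actives have a fitted effect of over 50% in size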
Target sequence (B2RXH2 1-337 limits assumed): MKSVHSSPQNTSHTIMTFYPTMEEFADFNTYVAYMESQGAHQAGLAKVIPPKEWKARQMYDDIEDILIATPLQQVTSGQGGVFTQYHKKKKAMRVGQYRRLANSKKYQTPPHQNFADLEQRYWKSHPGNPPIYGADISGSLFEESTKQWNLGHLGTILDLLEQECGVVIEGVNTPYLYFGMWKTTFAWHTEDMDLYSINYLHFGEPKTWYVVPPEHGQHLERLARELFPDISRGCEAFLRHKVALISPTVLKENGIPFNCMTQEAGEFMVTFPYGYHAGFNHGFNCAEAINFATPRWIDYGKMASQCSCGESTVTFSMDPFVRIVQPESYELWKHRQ
ALDH1A1 block – qHTS Assay for Inhibitors of Aldehyde Dehydrogenase 1 (ALDH1A1). Purified ALDH1A1, NADH fluorescence, propionaldehyde substrate. Aldehyde dehydrogenase 1A1 (Homo sapiens), P00352. hit rate 7.3% among 220,000. AID 1030, 2008. Potency, µM (highest dose often 75.3 µM), inactives show top-dose activity, negative = inhibition, most hits filed as inhibitors; active = well fitted inhibition curve with a large enough effect, not every such curve was filed as active; inconclusive = small, poorly fitted or top-dose-only effect, or another doubt; inactive = no such curve, though single readings can be large or run the other way;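 also: potency is read from the fitted curve at half-maximal effect; plate controls were no enzyme wells and a reference inhibitor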
miR-21 act – qHTS Assay for Modulators of miRNAs and/orActivators of miR-21. HeLa miR-21 FLuc reporter, luciferase, 48 h. Potency, µM (highest dose often 38.3 µM), without a hit: top-dose activity change, positive = activation, usual class: activators. AID 2288, 2010. 340,000 tested, under 10 active;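 also: % of control where 0% means no effect; miR-21 action dims this reporter so a rising signal means less miR-21 action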
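HeLa cells stably expressing CMV-driven firefly luciferase with a downstream miR-21 binding sequence, endogenously expressing miR-21, were treated with titrations (up to about 40uM final) for 48 hours at 37 degree Celsius. Luciferase luminescence was read after lysis.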
Lamin A splicing – qHTS Assay for Modulators of Lamin A Splicing; Potency, µM (highest dose often 46.1 µM), for the others: at the top dose ratio change, negative = inhibition, usual class: inhibitors; HeLa LMNA splicing GFP/RFP minigene ratio, 48 h; hit rate 0.01% among 200,000; active = well fitted inhibition curve with a large enough effect in the signal ratio, with a control signal flat, not every such curve was filed as active; inconclusive = small, poorly fitted or top-dose-only effect, or effect the other way, or a change in a side signal; the % refers to the signal ratio; also: potency is read from the fitted curve at half-maximal effect; % is scaled to controls: 0 for no effect and ±100 for the full control effect
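S3 HeLa stable clones carrying a lamin A-EGFP splicing minigene plus DsRed2 were seeded at 600 cells/well in Opti-MEM with 2% FBS, pin-dosed and incubated 48 h at 37°C. Acumen cytometry (488 nm) gave the GFP/RFP total-intensity ratio.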
G9a inh – qHTS Assay for Inhibitors of Histone Lysine Methyltransferase G9a; hit rate 8.8% among 350,000; Potency, µM (series often up to 102 µM), for the others: at the top dose activity, negative = inhibition, usual class: inhibitors; G9a H3K9 monomethylation, AlphaScreen, 2 h; also: potency is read from the fitted curve at half-maximal effect; % is scaled to controls: 0 for no effect and ±100 for the full control effect; nearly all actives have a fitted effect of over 75% in size
Target sequence (Q96KQ7 913-1193 limits assumed): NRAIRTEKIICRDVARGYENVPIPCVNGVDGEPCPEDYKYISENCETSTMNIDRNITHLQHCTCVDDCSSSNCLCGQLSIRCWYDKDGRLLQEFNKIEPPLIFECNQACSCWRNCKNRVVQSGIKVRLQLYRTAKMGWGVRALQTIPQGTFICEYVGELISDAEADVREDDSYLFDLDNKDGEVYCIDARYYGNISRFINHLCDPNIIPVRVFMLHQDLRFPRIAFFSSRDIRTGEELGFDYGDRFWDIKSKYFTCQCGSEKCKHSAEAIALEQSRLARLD
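AlphaScreen detection with an anti-monomethyl H3K9 antibody quantified product after a 2 h room-temperature reaction containing 500 nM biotinylated H3K9 peptide, 20 µM SAM and 20 nM enzyme, which had been preincubated 15 min with compound.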
Sfp PPTase inh – qHTS Assay for Inhibitors of Bacillus subtilis Sfp phosphopantetheinyl transferase (PPTase); Biochemical Sfp PPTase activity, qHTS; Potency, µM, inactives show largest response in the series, negative = inhibition, hits mostly inhibitors; hit rate 3.5% among 310,000;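 also: the enzyme is Sfp with the accession as filed and its product quenches rhodamine fluorescence; potency is read from the fitted curve at half-maximal effect; 0% = enzyme reaction without inhibitor and -100% = no enzyme wells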
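Sfp 15 nM + cpd, 15 min RT; start w/ rhodamine-CoA 5 uM, BHQ-2-YbbR 12.5 uM (final); 50 mM Hepes pH 7.6, 10 mM MgCl2, 0.01% NP-40, 0.01% BSA; read 525/598 nm at 0 and 30 min.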
Active calls of the source: *; ? = inconclusive; / = not tested or not shown; [ ] = another dose, or the depositor's remark. The list is not random: actives were taken first. Their share in the collection is about 13%. Unless noted, calls follow the shape of the dose curve; as a rule, active = well fitted curve in the direction sought with a large enough effect; inconclusive = small, poorly fitted or top-dose-only effect, or another doubt; inactive = no such curve, though single readings can be large; an effect the other way counts as inactive or inconclusive.

SMILES	JMJD2E inh	ALDH1A1 block	miR-21 act	Lamin A splicing	G9a inh	Sfp PPTase inh
NC(=O)CSCc1nc2ccccc2s1	-10%	7.9µM*	-25%	12%	?	56µM*
Cc1nc2sc3c(O)cc(=O)[nH]c3c2c(C)c1C	?	?	0%	6%	50µM*	-9%
Cc1c(C)n(Cc2ccc(F)cc2)c2ccc(C(=O)N3CCN(c4ccccn4)CC3)cc12	/	/	1%	/	32µM*	-4%
Cc1cccc(-c2nc3c4ccccc4nc(N4CCN(c5ccccc5F)CC4)n3n2)c1	/	/	-17%	/	?	/
CNC(=S)N/N=C/c1cn(CCOc2cccc(OC)c2)c2ccccc12	?	?	2%	?	45µM*	?
COc1cccc(-c2ccc(NC(=O)C3CCCN(Cc4nccn4C)C3)cc2)c1 (stereo not given)	/	/	-7%	/	2%[12.7 µM]	-3%
O=C(NCCN1CCCC1)c1ccc(-n2c(=O)c(=O)[nH]c3ccccc32)cc1	/	6%	/	/	/	/
Nn1c(SCc2ccc(F)cc2)nnc1-c1ccncc1	4%	/	-3%	/	?	8%
CC(C)(C)c1ccc(-n2nc(C(N)=O)c(O)cc2=O)cc1	0%	-4%	-1%	/	-11%	14%
CCCNC(=S)Nc1ccc(S(N)(=O)=O)cc1	-3%	10%	1%	/	2%	6%
CC(=O)/C(C#N)=C1\NC(=O)C(Cc2ccccc2C)S1 (stereo not given)	3%	/	26%	/	20µM*	-30%
CSc1ccc(CN(C)CC(=O)Nc2ccc(NC(C)=O)cc2)cc1	3%	?	-4%	17%[9.22 µM]	-38%	4%
Cc1nn(C)c(Sc2ccccn2)c1[N+](=O)[O-]	2%	/	-1%	/	0%	31%
CCc1ccc(-n2c(C)nc3cc(C(=O)NCc4cccnc4)ccc32)cc1	-12%	3%	-12%	1%[46 µM]	50µM*	-5%
CC1=C(C(=O)Nc2ccccc2)C(c2ccncc2)C(C#N)=C(SCC(=O)NC2CC2)N1 (stereo not given)	4%	-12%	-10%	17%	28µM*	11%
C#Cc1cccc(C(=O)N2CCCC(C(=O)c3ccc(OC)cc3C)C2)c1 (stereo not given)	/	/	-9%	/	51%	4%
Cc1nn(-c2ccccc2)c(C)c1C(=O)OCC(=O)Nc1ccc2c(c1)OCO2	-5%	-4%	-10%	-6%	79µM*	5%
Cn1c(=O)c([N+](=O)[O-])c(Cl)c2ccccc21	-1%	18µM*	13%	?	-29%	-5%
NC(N)=NS(=O)(=O)c1ccc(NC(=S)NC(=O)c2ccccc2)cc1	-2%	/	-8%	/	/	50µM*
COCCn1nnnc1C(c1cc2ccc(C)cc2[nH]c1=O)N(Cc1ccco1)Cc1cccs1 (stereo not given)	-11%	18µM*	5%	?	-22%[59 µM]	-16%
CCOC(=O)c1c(NC(=O)/C=C/c2ccc(OC)c(OC)c2)sc(C(C)=O)c1C	/	/	-9%	/	?	/
Nc1nonc1-c1nc2ccccc2n1CC(=O)N/N=C/c1ccc(-c2cccc(C(=O)O)c2)o1	?	?	-18%	/	7.9µM*	1µM*
Cc1ccc(CNC(=O)N2CCN(S(=O)(=O)c3ccccc3)CC2)cc1	/	/	1%	/	35%	9%
CCn1c2ccccc2c2n[nH]c(=S)nc21	/	/	-5%	/	7.9µM*	50µM*
COC(=O)[C@@]1(Cc2ccccc2)[C@H]2c3cc(C(=O)N(C)C)n(Cc4ccc(O)c(OC)c4)c3C[C@H]2CN1C(=O)c1ccccc1	-27%	7%	/	/	/	-4%
SMILES	JMJD2E inh	ALDH1A1 block	miR-21 act	Lamin A splicing	G9a inh	Sfp PPTase inh
O=c1[nH]c(CN2CCc3ccccc32)nc2scc(-c3cccs3)c12	?	25µM*	3%	?	18µM*	0%
O=C(c1ccc(F)cc1)C1CCN(C(=S)NCC2CCCO2)CC1 (stereo not given)	-12%	?	5%	/	12%	11%
O=C1CCC(=O)N1CCC(c1ccc(F)cc1)c1ccco1 (stereo not given)	-10%	-6%	-3%	5%	5%[12.7 µM]	-3%
CN(C)c1ccc(N2CC(C)(C)C2=O)cc1	6%	-5%	-25%	3%[46 µM]	10µM*	1%
COc1ccc(NS(=O)(=O)c2cc(Br)cc3c2N(C(=O)C2CC2)CC3)cc1OC	/	/	0%	-10%[46 µM]	1%[59 µM]	/
COc1ccc(Br)cc1CN(C)C(C)C(=O)Nc1cccc(C(C)=O)c1 (stereo not given)	-10%	10µM*	11%	/	-8%[12.7 µM]	-1%
CC(=O)c1cccc(S(=O)(=O)NCCC(=O)Nc2ccc(S(N)(=O)=O)cc2)c1	/	/	2%	/	50µM*	22%
COc1ccc(N2C(=O)CC(NC3CCCCNC3=O)C2=O)cc1 (stereo not given)	-11%	20µM*	2%	-7%	11µM*	4%
NS(=O)(=O)c1cccc(NC(=O)COC(=O)Cc2ccc(S(=O)(=O)N3CCCCC3)s2)c1	-15%	-9%	0%	-5%[46 µM]	45µM*	15%
N#Cc1nc(COc2ccccc2Cl)oc1NCCc1ccccc1	/	/	-13%	/	?	/
CC(C)N1CCc2[nH]c(=S)[nH]c(=O)c2C1	-2%	?	-4%	-14%	40µM*	45µM*
CCCCn1c(SCC(=O)NCc2ccccc2)nc2ccc(N3CCOCC3)cc2c1=O	?	?	-2%	-12%	10%[12.7 µM]	-29%
CCN(CC)c1ccc(/C=N/N2CCN(Cc3cccc4ccccc34)CC2)c(O)c1	-6%	?	-2%	-4%	3%[2.33 µM]	16%
CCn1c([N+](=O)[O-])nc2c1c(=O)[nH]c(=O)n2C	-10%	16µM*	?	?	40µM*	-5%
CC(NC(=S)Nc1ccc(S(=O)(=O)N2CCOCC2)cc1)C1CC2CCC1C2 (stereo not given)	2%	20µM*	?	?	-6%[59 µM]	1%
O=S(=O)(c1ccc2[nH]c3c(c2c1)CCCCC3)N1CCN(c2ccccc2)CC1	/	/	10%	5%[46 µM]	-39%[59 µM]	/
CCOC(=O)c1c(NC(=O)COc2ccccc2)sc2c1CC(C)(C)NC2(C)C	?	-10%	-2%	-6%[46 µM]	-6%	0%
c1coc(CNc2nc3ccccc3n2CCN2CCOCC2)c1	-4%	1%	-11%	-8%	-25%[12.7 µM]	13%
CC(=O)OC[C@@]1(O)C[C@@]23CC[C@@H]4c5ccoc5CC[C@@]4(C)[C@@H]2CCC1C3	-7%	0%	/	/	/	1%

Assay outcomes deposited in PubChem by National Center for Advancing Translational Sciences (NCATS).
